Source: PubChem
Cycloheximide cs = affects cycloheximide protein synthesis inhibition readout, counter-screen. cell reporter, cycloheximide protein synthesis inhibition counterscreen. max response, %. hit rate 12% among 300,000. AID 2314; in the data active = max response mostly above about 13%, no sharp cut-off; inactive = mostly below about 14%; also: read at 38.3 µM for the half of the compounds with a filed dose; 0% is about no effect
Pf growth 48h = inhibits P. falciparum growth in the first generation, 48 h | P. falciparum luciferase growth in erythrocytes, 48 h | Potency, µM (titrated, usually from 28.7 µM), inactives show at the highest dose activity change, negative = inhibition, hits mostly inhibitors | hit rate 5.9% among 310,000; also: potency is read from the fitted curve at half-maximal effect; % is scaled to controls: 0 for no effect and ±100 for the full control effect
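Luminescence readout; reporter = integrated firefly luciferase in P. falciparum. RBC culture at 2% hematocrit, 0.1% parasitemia final, 37 C/5% CO2; decreased signal taken as growth inhibition.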
NS1 inh = blocks influenza NS1 protein function; AID 2326; Potency, µM (titrated, usually from 46.1 µM), without a hit: at the highest dose activity, positive = more growth; hit rate 0.4% among 270,000; calls by dose curve; also: potency is read from the fitted curve at half-maximal effect; actives are rising curves; nearly all actives have a fitted effect of over 50% in size
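S. cerevisiae expressing influenza A NS1, grown in glucose, washed, then diluted 1:100 into pH 6.0 -URA galactose medium with 23 nl compound. Growth recovery read as OD600; NS1-free strain serves as control.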
Shiga inhibitor = inhibitors of Shiga toxin in Vero cells. hit rate 9.2% among 290,000. Vero cells, Shiga toxin protein synthesis inhibition reporter. AID 2315. inhibition, % at 38.7 µM; in the data active = inhibition mostly above about 28%, no sharp cut-off; inactive = mostly below about 43%; also: 0% is about no effect
Pf growth 96h = P. falciparum growth inhibition at 96 hours; P. falciparum luciferase reporter growth, 96 h; Potency, µM (titrated, usually from 28.7 µM), for inactives: top-dose activity change, negative = inhibition, usual class: inhibitors; hit rate 6.9% among 320,000; also: potency is read from the fitted curve at half-maximal effect; % is scaled to controls: 0 for no effect and ±100 for the full control effect
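Readout is luminescence from an integrated firefly luciferase in P. falciparum. Red cells, 2% hematocrit and 0.05% parasitemia final, were cultured with compound through two parasite generations (96 hours) at 37 C, 5% CO2.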
An asterisk follows results filed as active; ? = inconclusive; . = no result shown; [ ] = remark or other dose. Compounds with a hit are over-represented: about 21% of the library has one in this group of screens. Unless noted, calls follow the shape of the dose curve; as a rule, active = well fitted inhibition curve with a large enough effect; inconclusive = small, poorly fitted or top-dose-only effect, or another doubt; inactive = no such curve, though single readings can be large or run the other way.

SMILES | Cycloheximide cs | Pf growth 48h | NS1 inh | Shiga inhibitor | Pf growth 96h
CCNC(=O)c1ccc(NC(=O)CC2SC(N3CCCCC3)=NC2=O)cc1 (configuration not stated) | . | 15% | . | . | 1%
COc1ccc(C(=O)N2CCC(C(=O)NCc3ccccn3)CC2)cc1 | -4 | 0% | -1% | -2 | 95%
O=C(c1ccco1)N1CCC(c2ccccc2)C1 (configuration not stated) | 24* | 80% | -16% | 79* | 18%
CCOC(=O)CN(C(=O)CN1CCC(n2nnc3cc(C)ccc32)CC1)c1ccccc1 | -4 | . | -7% | -7 | 5.2µM*
COc1ccc(-c2cc3ccc(O)cc3oc2=O)cc1 | 37* | 152% | -15% | 74* | 188%
CC(C)N1C(=S)N(Cc2ccco2)C(=O)C1CC(=O)Nc1ccccc1 (configuration not stated) | -2 | 1µM* | . | -9 | ?
Cc1ccc2c(c1)N(C)/C(=C/c1cccc[n+]1C)S2 | -2 | 5%[0.00184 µM] | -5% | 6 | 0.47µM*
COc1ccc(C2c3[nH]c4ccccc4c3C[C@H]3C(=O)N(C4CCN(Cc5ccccc5)CC4)CC(=O)N23)c(OC)c1 (some centres not stated) | -2 | 0.83µM* | 9% | -7 | 1µM*
COc1ccc2c3c1O[C@H]1[C@@H](O)C=C[C@H]4C(C2)NCCC341 (some centres not stated) | . | -12% | . | . | 0.17µM*
Cc1ccsc1/C=N/N1CCN(Cc2ccccc2)CC1 | 24* | 50% | . | 38* | 7%
COc1ccccc1C(=O)NCCCNc1ccc([N+](=O)[O-])cc1 | -2 | 1% | -3% | -13 | 13µM*
Cn1nnnc1SCC(=O)N1CCCc2ccccc21 | -3 | 16% | 4% | -3 | 62%
Cn1cnnc1-c1cccc(NC(=O)c2cc(F)c(F)cc2Cl)c1 | -2 | 7% | -2% | -8 | ?
COC(=O)c1cn(C)c2ccc(S(=O)(=O)N3CCOCC3)cc2c1=O | 2 | -1% | . | -9 | 0%
Cc1cc(C)n(-c2ccc(C(=O)N3CCc4ccccc43)cc2)n1 | 18* | 40% | -53% | 63* | 10%
COC(=O)C1CC(=O)N(c2ccc(C)cc2)C1 (configuration not stated) | 5 | 4% | -1% | 2 | 0%
CC(C)CN(C)C(=O)CCc1nnc(Cc2cccc(C(F)(F)F)c2)o1 | 47* | 39% | -1% | 109* | -5%
COc1ccc(CCNC(=O)C(=O)NCC2OCCN2S(=O)(=O)c2cc(F)ccc2F)cc1 (configuration not stated) | -1 | ? | -3% | -5 | ?
CC(=O)c1cccc(NC(=S)NCCC2=CCCCC2)c1 | 33* | -5% | -11% | 47* | 132%
Cc1cc(N)n(-c2ccc3ccccc3c2)n1 | 18* | 58% | 24% | 43* | 259%
Cc1nn(C)cc1C(C)NCc1c(C(=O)N2CCCCCCC2)nc2ccc(Cl)cn12 (configuration not stated) | -2 | -23% | -5% | -8 | 25%
COc1ccc(CCNC(=O)c2cn3ccc(C)cc3n2)cc1OC | 20 | -1% | . | 50 | ?
Cn1c(N2CCC(C(N)=O)CC2)nc2c1c(=O)n(Cc1ccc(Br)cc1)c(=O)n2C | . | . | 0% | . | .
COc1ccc(/C=C2/C(=O)NC(=O)N(c3ccccc3)C2=O)cc1CN1C(=O)c2ccccc2C1=O | -3 | 3% | -3% | -7 | -2%
COCCn1c(=O)c2c(nc3n2CCN3c2ccc(C)cc2)n(C)c1=O | -3 | -3% | ? | -4 | 48%
COC(=O)/C(=N/Nc1ccc(C)cc1)N1CCCc2ccccc21 | -2 | ? | -9% | -10 | 12µM*
CN(CC(=O)Nc1ccc(Cl)c(Cl)c1)C(=O)C1CCCC1 | . | ? | . | . | 5.2µM*
COc1ccc(C(=O)Nc2cc3c(cc2N2CCOCC2)n(C)c(=O)n3C)cc1OC | -2 | ? | -2% | -4 | ?
O=c1c2ccccc2nc2c3ccccc3c(Cl)nn12 | 1 | 43% | 5% | 11 | 2%
O=c1c(-c2ccc(Cl)cc2)c[nH]n1-c1ccccc1 | 25* | 8.3µM* | -5% | 78* | 13µM*
